Assay [1] is described as follows: ACEA_ER_80hr: ACEA Biosciences xCELLigence Real-Time Cell Analysis on Estrogen Receptor Agonism for Proliferation (AID 2282667; active = hit-call score of the fitted dose curve at least 0.9, where 1 is the maximum). Particulars: T47D proliferation, impedance (xCELLigence), 80 h. In short, it runs like this: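 Cell-growth kinetics were measured by impedance in T47D cells treated continuously with compound (top 100 uM final, 1:4 steps, 8 points). Activity at 80 h was scored as signal gain over the DMSO baseline.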

The nature of assay [2]: APR_HepG2_CellCycleArrest_24hr: Apredica 24-hour HepG2 Assay for Cell Cycle Arrest (AID 2282905).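 Also: cell cycle arrest scored as ratio of 2N to 4N nuclear DNA content.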 Particulars: imaging, actives raise or lower the signal. In short, it runs like this:
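Readout: Hoechst 33342 nuclear DNA content by high-content fluorescent imaging, six images/well, 20x. Human HepG2 liver cells, 24 hr compound exposure, 0.39–200 uM, final DMSO 0.5% v/v. Gain or loss fitted relative to DMSO baseline.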

Assay [3] is described as follows: APR_HepG2_NuclearSize_24hr: Apredica 24-hour HepG2 Assay for Nuclear Size (AID 2282907). The note with it: high-content imaging, actives raise or lower the signal. In short, it runs like this:
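Read-out: nuclear diameter from Hoechst 33342 (2 ug/mL) imaging of fixed HepG2 cells, 20x, six fields/well. Compounds ran at 0.39–200 uM for 24 hr, 0.5% DMSO final. Gain or loss was fitted bidirectionally relative to the DMSO baseline.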

Assay [4] is described as follows: APR_HepG2_CellLoss_24hr: Apredica 24-hour HepG2 Assay for Cell Loss (AID 2282908).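 As to AC50: fit in both directions so a hit may be cell loss or gain.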 Particulars: high-content imaging. In short, it runs like this: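 Read-out: Hoechst 33342-stained nuclei counted by automated fluorescence imaging after formaldehyde fixation and Triton permeabilization. Ten concentrations, 0.39 to 200 uM, duplicate wells, 0.5% DMSO final. Gain or loss of signal fitted relative to DMSO baseline.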

Assay [5] in a line: APR_HepG2_MicrotubuleCSK_24hr: Apredica 24-hour HepG2 Assay for Microtubule CSK Stabilty (AID 2282909). The note with it: HepG2 microtubule cytoskeleton imaging, actives raise or lower the signal. In short, it runs like this:
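Read-out: alpha-tubulin immunofluorescence intensity by automated high-content imaging of fixed HepG2 cells after 24 h compound treatment. Ten concentrations, 0.39 to 200 uM, in duplicate; DMSO 0.5% v/v. Taxol positive control; DMSO-normalized bidirectional curve fitting.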

A short description of assay [6]: APR_HepG2_MitoticArrest_24hr: Apredica 24-hour HepG2 Assay for Mitotic Arrest (AID 2282910). Particulars: high-content imaging, actives raise or lower the signal. In short, it runs like this:
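High-content imaging of fixed HepG2 cells labeled with Hoechst 33342 and anti-phospho-histone H3, after 24 h treatment. Ten concentrations 0.39 to 200 uM in duplicate, final DMSO 0.5%; changes fitted both directions relative to DMSO.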

Assay [7] can be described thus: APR_HepG2_MitoMembPot_24hr: Apredica 24-hour HepG2 Assay for Mitochondrial Membrane Potential (AID 2282911). The note with it: imaging, actives raise or lower the signal. An outline of the steps:
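Human hepatoma HepG2 cultures received ten compound concentrations up to 200 uM for 24 hr. Membrane-potential dye signal, captured by automated fluorescence microscopy, was scored for gain or loss against DMSO controls.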

A short description of assay [8]: APR_HepG2_MitoMass_24hr: Apredica 24-hour HepG2 Assay for Mitochondrial Mass (AID 2282912). Particulars: high-content imaging, actives raise or lower the signal. An outline of the steps: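 HepG2, 24 hr dosing, 10 concentrations 0.39–200 uM in duplicate, DMSO 0.5% final. MitoTracker Red CMXRos 250 nM, 30 min pre-fix; 3.7% formaldehyde fix. Imaging-based fluorescence intensity; gain/loss fit vs DMSO baseline.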

Assay [9] is described as follows: APR_HepG2_p53Act_24hr: Apredica 24-hour HepG2 Assay for p53 Activation (AID 2282913).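 Also: p53 protein immunofluorescence averaged per cell in HepG2 with Hoechst nuclei.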 The note with it: high-content imaging, actives raise or lower the signal. In short, it runs like this:
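Automated fluorescence imaging quantifies p53 immunostaining in HepG2 cells after a 24 hr exposure (0.39–200 uM, duplicate, 0.5% DMSO). Nuclei are located by Hoechst 33342 staining.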

Assay [10] in a line: APR_HepG2_CellCycleArrest_72hr: Apredica 72-hour HepG2 Assay for Cell Cycle Arrest (AID 2282914). The note with it: high-content imaging, actives raise or lower the signal. An outline of the steps: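 Cell cycle arrest in HepG2 was scored from nuclear DNA content after 72 hr compound treatment (0.39–200 uM). Activity, either gain or loss, was fitted against the DMSO baseline.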

A short description of assay [11]: APR_HepG2_CellLoss_72hr: Apredica 72-hour HepG2 Assay for Cell Loss (AID 2282915). Particulars: high-content imaging. An outline of the steps: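 Cell number comes from Hoechst 33342-labelled nuclei, imaged at 20x after 3.7% formaldehyde fixation. Dosing was 0.39–200 uM, ten concentrations in duplicate, 0.5% DMSO final, for 72 h. Bidirectional fit relative to DMSO baseline.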

Assay [12] is described as follows: APR_HepG2_P-H2AX_72hr: Apredica 72-hour HepG2 Assay for H2AX Phosphorylation (AID 2282916).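 Also: phospho-histone H2A.x immunostain intensity per cell marking DNA damage.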 The note with it: imaging, actives raise or lower the signal. An outline of the steps: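 Readout: phospho-H2A.x immunofluorescence (FITC secondary) plus Hoechst nuclear stain, high-content imaging at 20x, six fields/well. HepG2, 72 hr compound exposure, 0.39–200 uM, final DMSO 0.5% v/v. Gain or loss fitted relative to DMSO baseline.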

Assay [13] is described as follows: APR_HepG2_MitoMembPot_72hr: Apredica 72-hour HepG2 Assay for Mitochondrial Membrane Potential (AID 2282917). The note with it: imaging, actives raise or lower the signal. In short, it runs like this: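 Membrane potential read by MitoTracker Red CMXRos (250 nM, 30 min, pre-fixation) fluorescence imaging of HepG2 after 72 hr exposure. Ten concentrations, 0.39–200 uM, duplicate wells, 0.5% DMSO; fitted in both directions against DMSO baseline.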

Assay [14] in a line: APR_HepG2_MitoticArrest_72hr: Apredica 72-hour HepG2 Assay for Mitotic Arrest (AID 2282918). The note with it: high-content imaging, actives raise or lower the signal. An outline of the steps:
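Mitotic arrest in HepG2 is scored from phospho-histone H3 staining after 72 hr dosing across 0.39–200 uM, with DMSO at 0.5% v/v. Nuclei are identified by Hoechst 33342 and fluorescence intensity is quantified per cell.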

Assay [15] is described as follows: APR_HepG2_MicrotubuleCSK_72hr: Apredica 72-hour HepG2 Assay for Microtubule CSK Stabilty (AID 2282919). Particulars: HepG2 microtubule cytoskeleton, high-content imaging, actives raise or lower the signal. In short, it runs like this: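 High-content imaging of alpha-tubulin staining in fixed HepG2 cells after 72 hr treatment with ten concentrations from 0.39 to 200 uM (0.5% DMSO). Fitting was bidirectional against DMSO; taxol served as positive control.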

Assay [16] in a line: APR_HepG2_P-H2AX_24hr: Apredica 24-hour HepG2 Assay for H2AX Phosphorylation (AID 2282920). The note with it: high-content imaging, actives raise or lower the signal. An outline of the steps: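 Signal comes from a FITC-labeled secondary detecting phospho-histone H2A.x in fixed HepG2 cells, quantified by automated imaging at 20x. Dosing ran 24 hr across 0.39–200 uM with 0.5% v/v DMSO.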

Assay [17] can be described thus: APR_HepG2_StressKinase_72hr: Apredica 72-hour HepG2 Assay for Stress Kinase (AID 2282921). Particulars: HepG2 stress kinase (phospho-c-Jun) imaging, actives raise or lower the signal. In short, it runs like this: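 Phospho-c-Jun immunofluorescence measured by high-content imaging at 20x, six fields per well; bidirectional curve fitting against DMSO as baseline. Dosing: 0.39–200 uM, 72 h, 0.5% DMSO final.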

Assay [18] in a line: APR_HepG2_StressKinase_24hr: Apredica 24-hour HepG2 Assay for Stress Kinase (AID 2282922). The note with it: HepG2 stress kinase (phospho-c-Jun) imaging, actives raise or lower the signal. An outline of the steps:
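High-content imaging of phospho-c-Jun immunofluorescence in fixed, permeabilized HepG2 cells after 24 h dosing. Ten concentrations, 0.39 to 200 uM, run in duplicate at 0.5% v/v DMSO; gain or loss of signal versus DMSO.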

Assay [19] can be described thus: APR_HepG2_p53Act_72hr: Apredica 72-hour HepG2 Assay for p53 Activation (AID 2282923).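 Also: average cellular p53 protein immunofluorescence intensity in HepG2 cells.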 Particulars: high-content imaging, actives raise or lower the signal. In short, it runs like this:
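Readout: p53 immunofluorescence quantified by automated high-content imaging at 20x, six fields per well, nuclei located via Hoechst. Dosing ran 72 hr over ten concentrations from 0.39 to 200 uM; bidirectional curve fitting against DMSO baseline.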

A short description of assay [20]: APR_HepG2_MitoMass_72hr: Apredica 72-hour HepG2 Assay for Mitochondrial Mass (AID 2282924).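 Also: MitoTracker Red CMXRos stain intensity per cell imaged as mitochondrial mass.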 Particulars: high-content imaging, actives raise or lower the signal. In short, it runs like this:
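Readout is imaged MitoTracker Red (250 nM, 30 min, pre-fixation) signal, fitted bidirectionally against DMSO baseline. Human HepG2 liver cells received compound 0.39–200 uM in duplicate for 72 hr, final DMSO 0.5%.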

Results filed as inconclusive are left out. Active and inactive are the calls of the source. The calls were made as follows, unless noted: active = hit-call score of the fitted dose curve at least 0.9, where 1 is the maximum; inactive = score below 0.9.

As to `Cc1cc(CCN2CCN(c3nsc4ccccc34)CC2)cc2c1NC(=O)CC2(C)C`, the molecule was classed as inactive in [1], in assay [2], in assay [3], in [5], in assay [7] and in [10]. For the same molecule, the molecule was called inactive in [13], in assay [17] and in assay [18]. For the same molecule, the concentration at half-maximal activity (AC50) (commonly the concentration giving half of the maximal activity seen) in assay [4] was 28.6 µM (active); in assay [6], 15.7 µM (active); in assay [8], 22.2 µM (active); in assay [9] it was 18.2 µM (active); in [11], 30.9 µM (active); in assay [12] it was 11.2 µM (active). Also, the AC50 was 39.7 µM (active) in assay [14]; 37.6 µM (active) in [15]; 22 µM (active) in assay [16]; 33.8 µM (active) in assay [19]; 29 µM (active) in assay [20].
Turning to `CCCCCCCC(=O)O`, the call in assay [1], in [2], in assay [3], in assay [4], in [5] and in assay [6] was inactive. In addition, the result in assay [8], in [9], in assay [10], in assay [11], in [12] and in assay [13] was inactive. In addition, the molecule was called inactive in assay [14], in assay [15], in [16], in assay [17], in [18] and in assay [19]. Besides, in assay [20], the molecule was called inactive. In addition, the AC50 in [7] was 0.0327 µM (active).
As for `CC(=O)NC1(c2cccc(F)c2)CCN(CC[C@@]2(c3ccc(Cl)c(Cl)c3)CN(c3ccccc3)C(=O)CO2)CC1`, the call in assay [1], in [3], in assay [13], in [18] and in assay [20] was inactive. For the same molecule, the concentration at half-maximal activity (AC50) is 26.3 µM (active) in assay [2]; 36.3 µM (active) in assay [4]; 146 µM (active) in assay [5]; 31.6 µM (active) in assay [6]; 90.2 µM (active) in [7]; 151 µM (active) in assay [8]. In addition, the half-maximal activity concentration (AC50) in assay [9] was 21.6 µM (active); in [10], 18.7 µM (active); in assay [11], 21.3 µM (active); in [12] it was 21.8 µM (active); in assay [14] it was 14.8 µM (active); in assay [15], 37.7 µM (active). Also, the AC50 was 39.3 µM (active) in assay [16], 24 µM (active) in assay [17] and 18.7 µM (active) in assay [19].
With `CC[C@H](C)[C@@H](C(=O)O)n1sc2ccccc2c1=O`, the outcome in assay [1], in assay [2], in assay [3], in [4], in assay [5] and in assay [6] was inactive. The call in assay [8], in [9], in assay [10], in assay [11], in [12] and in assay [13] was inactive. For the same molecule, the outcome in [14], in [15], in assay [16], in assay [17], in assay [18] and in assay [19] was inactive. The call in assay [20] was inactive. Moreover, in [7], the concentration at half-maximal activity (AC50) was 100 µM (active).
Regarding `Oc1cc2ccccc2c2ccccc12`, the molecule was classed as inactive in assay [1], in assay [3], in assay [10] and in assay [17]. Further, the concentration at half-maximal activity (AC50) is 37.1 µM (active) in [2]; 13.1 µM (active) in assay [4]; 55 µM (active) in [5]; 7.13 µM (active) in [6]; 43.1 µM (active) in assay [7]; 97.7 µM (active) in assay [8]. For the same molecule, the AC50 is 3.2 µM (active) in [9]; 4.01 µM (active) in [11]; 58.6 µM (active) in assay [12]; 38.2 µM (active) in assay [13]; 8.45 µM (active) in [14]; 8.21 µM (active) in [15]. For the same molecule, the half-maximal activity concentration (AC50) in assay [16] was 3.28 µM (active); in assay [18] it was 121 µM (active); in assay [19], 111 µM (active); in assay [20] it was 61.3 µM (active).

The values are drawn from PubChem BioAssay (EPA / NIEHS).
